Data from PubChem BioAssay (NCI).
This is part of a sample that, as a whole, favours compounds with a hit. Of some 79,000 tested, about 15% had one in any assay. Cut-off read from the data, not from the text of the source: active = growth inhibition above about 70%; inactive = the rest.

Legend:
[1] = NCI Yeast Anticancer Drug Screen. Data for the rad50 strain (AID 155);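 note: 0% = growth of vehicle-only cultures of the same strain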; settings: S. cerevisiae rad50 strain growth inhibition; at 50.0 µM; stronger effect = higher value
How it was run: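 Inhibition values express reduced yeast growth in compound-treated cultures relative to vehicle-treated controls.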

[2] = NCI Yeast Anticancer Drug Screen. Data for the mec2-1 strain (AID 157); settings: S. cerevisiae mec2-1 strain, at 50.0 µM, stronger effect = higher value
How it was run: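 Using mec2-1 yeast: add compound, measure growth, express inhibition versus vehicle-treated cultures.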

[3] = NCI Yeast Anticancer Drug Screen. Data for the sgs1 mgt1 strain (AID 161);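 note: 0% = growth of cultures given vehicle only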; settings: S. cerevisiae sgs1 mgt1 strain, at 50.0 µM, stronger effect = higher value
How it was run: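 Percent growth inhibition was derived by comparing compound-exposed mutant yeast with vehicle-exposed cultures. The strain carries alterations in DNA damage repair.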

[4] = NCI Yeast Anticancer Drug Screen. Data for the cln2 rad14 strain (AID 165);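 note: 0% = growth equal to vehicle treated cultures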; settings: S. cerevisiae cln2 rad14 strain, at 50.0 µM, stronger effect = higher value
How it was run: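 Yeast strain cln2 rad14, bearing defects in cell cycle control and DNA repair, serves as the test system; values reflect growth inhibition compared with vehicle.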

[5] = NCI Yeast Anticancer Drug Screen. Data for the bub3 strain (AID 167); settings: S. cerevisiae bub3 mutant strain, at 50.0 µM, stronger effect = higher value
How it was run: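 Steps: expose the mutant yeast strain to compound; grow alongside vehicle-treated cultures; measure growth; express inhibition against the vehicle cultures.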

[6] = NCI Yeast Anticancer Drug Screen. Data for the mlh1 rad18 strain (AID 175); settings: S. cerevisiae mlh1 rad18 strain growth inhibition; at 50.0 µM; stronger effect = higher value
How it was run: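 Steps: expose repair-defective yeast to compound; measure growth; express inhibition against vehicle-treated controls.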

Measured: growth inhibition

CC1(C)CC(O)=CC(=O)N1
inactive: [1] 15.9% | [2] -5.75% | [3] -3.85% | [4] 11.7% | [5] 10.3% | [6] 4.45%

CCc1cc2c(Nc3ccccc3)c3c(nc2s1)CCCC3
inactive: [1] -15.3% | [2] -25.8% | [3] -8.75% | [4] 11.5% | [5] 16.4% | [6] -33.5%

Cc1ccc(C)c2c1CCc1cc3ccccc3nc1-2
inactive: [1] 26.4% | [2] -7.5% | [3] 11.8% | [4] 7.9% | [5] 30.2% | [6] 13.8%

Nc1nc(N)c(N=Nc2ccccc2[N+](=O)[O-])c(=O)[nH]1
inactive: [1] 5.85% | [2] -15.8% | [3] 2.4% | [4] -4.95% | [5] 11.1% | [6] -1.05%

NC(N)=N/N=C(\c1nc2ccc([N+](=O)[O-])cc2[nH]c1=O)C(O)c1ccc([N+](=O)[O-])cc1 (stereo unspecified)
inactive: [1] -16% | [2] -24.9% | [3] -16.6% | [4] -24.1% | [5] -6.7% | [6] 1.85%

CC(=O)CC(=O)Nc1ccc(C(=O)O)c(O)c1
inactive: [1] -14.2% | [2] -18.9% | [3] 8.4% | [4] -1.45% | [5] 32.1% | [6] -1%

CCN(c1ccccc1)S(=O)(=O)c1ccc(Oc2ccccc2)c(N)c1
inactive: [1] 27.2% | [2] -18.9% | [3] 16.9% | [4] 12.5% | [5] 36.5% | [6] -10.8%

C/C=C/C1OCC(C)([N+](=O)[O-])CO1 (stereo unspecified)
inactive: [1] 23.5% | [2] 10.1% | [3] 19.4% | [4] 12.5% | [5] -1.35% | [6] 31.1%

CC1(C)CC([N+](C)(C)CCCCCC[N+](C)(C)C2CC(C)(C)N(O)C(C)(C)C2)CC(C)(C)N1O
inactive: [1] 3.6% | [2] 0.45% | [3] 14.9% | [4] -4.3% | [5] -3% | [6] 12.5%

Fc1c(F)c(F)c(Nc2c(F)c(F)c3c(F)c(F)c(F)c(F)c3c2F)c(F)c1F
inactive: [1] 1.15% | [2] 49.7% | [3] -16.3% | [4] -62.9% | [5] 2.9% | [6] 0.95%

CC1CCC/C1=C(/I)C(=O)c1ccccc1 (stereo unspecified)
inactive: [1] 2.25% | [2] -6.75% | [3] 24.6% | [4] 7.85% | [5] -2.15% | [6] -59.6%

COC1CCC2(C)C3CCC4C(=CCC5C(C)(C)C(OC(C)=O)CCC45C)CC3(C)CCC2C1(C)C (stereo unspecified)
inactive: [1] 13.1% | [2] -19.4% | [3] -8.35% | [4] -20.8% | [5] 0.1% | [6] 0.2%

COP(=O)(O)OP(=O)(O)OC
inactive: [1] 1.2% | [2] -29.5% | [3] 25.2% | [4] 6.35% | [5] 13.8% | [6] 16.8%

CC1=C(C(=O)OC2CC3CCC2(C)C3(C)C)C2Nc3ccccc3N(C)C2O1 (stereo unspecified)
inactive: [1] -4.75% | [2] -8.8% | [3] -3.65% | [4] -3.2% | [5] -8.4% | [6] 6.95%

COc1ccccc1/C=C(\S)C(=O)O
inactive: [1] -18.9% | [2] -6.9% | [3] -19.3% | [4] -43.5% | [5] -12.7% | [6] 8.45%

c1ccc(-c2sc(-c3ccccc3)c3c2C2CCC3C2)cc1
inactive: [1] -12.4% | [2] 6.05% | [3] 14% | [4] 29% | [5] 40.6% | [6] -0.05%

C=C1C(=O)OC2C1C(OC(=O)/C(C)=C/C)CC1(C)C(=O)CCC(=C)C21 (stereo unspecified)
inactive: [1] 38.3% | [2] 47% | [3] 52.8% | [4] 44.1% | [5] 52.8% | [6] 63.6%

COC1=CC(=O)C(C2OC(=O)C(Cl)=C2Cl)=CC1=O (stereo unspecified)
inactive: [1] 8.1% | [2] 7.3% | [3] -2.45% | [4] -11.4% | [5] 16.6% | [6] 13.2%

C[P+]1(CCc2ccc(Cl)cc2)CC=CC1
inactive: [1] -4.15% | [2] 5.2% | [3] -2.9% | [4] -18.9% | [5] 0.2% | [6] -3.95%

CC(=O)OC12C3C4C1C1C2C3C41OC(C)=O (stereo unspecified)
inactive: [1] -4.95% | [2] 11.8% | [3] -24.1% | [4] 0.9% | [5] -16.4% | [6] -7.5%

Cc1cc(S(=O)(=O)Nc2cc(N)[nH]n2)c(SCc2nc(N)nc(N(C)C)n2)cc1Cl
inactive: [1] 11.2% | [2] 8.7% | [3] -0.1% | [4] 2.7% | [5] 6.6% | [6] 8.05%
